Measurements from PubChem BioAssay (NCATS).
Where “and” joins values, the source holds several entries; their conditions need not be identical. Identical values can stand only once. Inconclusive results are not listed. Unmarked numbers belong to inactive results. Calls of active or inactive are those of the source. Calls follow the shape of the dose curve; as a rule, active = well fitted curve in the direction sought with a large enough effect; inconclusive = small, poorly fitted or top-dose-only effect, or another doubt; inactive = no such curve, though single readings can be large; an effect the other way counts as inactive or inconclusive.

Key:
[1] = Viability qHTS for spleen associated tyrosine kinase inhibitor (SYKi) naive MV4-11 cells (AID 1963823); also: nearly all actives have a fitted effect of over 40% in size
Outline: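 Read-out: CellTiter-Glo luminescence. Exposure: 72 hr, 37 C, 5% CO2, 95% humidity. Cells: MV4-11 without SYK inhibitor history, 500/well, qHTS format.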

[2] = Viability qHTS for spleen associated tyrosine kinase inhibitor (SYKi) drug resistant MV4-11 cells (AID 1963824); also: nearly all actives have a fitted effect of over 35% in size
Outline: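 SYK-inhibitor-resistant MV4-11 AML cells were seeded at 500 per well onto compound and cultured 72 hours (37 °C, 5% CO2). CellTiter-Glo was then added, and after 10 min at room temperature, luminescence gave viability.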

[3] = Quantitative highthroughput screen to assess conditional lethalithy of NOMO1 cells grown in RPMI1640 with untreated serum (RPMI+s) (AID 1963876); also: nearly all actives have a fitted effect of over 35% in size;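 as to Viability: 100% = DMSO wells and 0% = empty wells without cells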
Outline: (§1)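 Each medium arm—HPLM with 10% dialyzed FBS, or RPMI1640 with 5 mM glucose and 10% untreated or dialyzed FBS—was screened against an 11-point, 3-fold compound titration for 48 h at 37 °C, with CellTiter-Glo luminescence as endpoint.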

[4] = Quantitative highthroughput screen to assess conditional lethalithy of NOMO1 cells grown in RPMI1640 with dialyzed fetal bovine serum (RPMI+ds) (AID 1963877); also: nearly all actives have a fitted effect of over 30% in size;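 as to Viability: series mostly up to about 46 µM; 100% = DMSO control wells and 0% = empty wells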
Outline: as §1

[5] = Quantitative highthroughput screen to assess conditional lethalithy of NOMO1 cells grown in Human Plasma-Like Medium with dialyzed fetal bovine serum (HPLM+ds) (AID 1963878); also: nearly all actives have a fitted effect of over 35% in size;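 as to Viability: 100% = DMSO wells and 0% = empty wells on each plate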
Outline: as §1

[6] = Quantitative highthroughput screen to assess conditional lethalithy of P12 Ichikawa cells grown in Human Plasma-Like Medium with dialyzed fetal bovine serum (HPLM+ds) (AID 1963879); conditions: Potency: viability; also: nearly all actives have a fitted effect of over 35% in size; as to Viability: series mostly up to about 46 µM
Outline: as §1

[7] = Quantitative highthroughput screen to assess conditional lethalithy of P12 Ichikawa cells grown in RPMI1640 with dialyzed fetal bovine serum (RPMI+ds) (AID 1963880); conditions: Potency: P12-Ichikawa viability; also: nearly all actives have a fitted effect of over 35% in size;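 as to Viability: 100% = DMSO wells and 0% = empty wells on each plate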
Outline: as §1

[8] = Quantitative highthroughput screen to assess conditional lethalithy of P12 Ichikawa cells grown in RPMI1640 with untreated serum (RPMI+s) (AID 1963881); conditions: Potency: viability; also: nearly all actives have a fitted effect of over 35% in size;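 as to Viability: series mostly up to about 46 µM; 100% = DMSO wells and 0% = empty wells without cells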
Outline: as §1

[9] = Quantitative highthroughput screen to assess conditional lethalithy of SEM cells grown in Human Plasma-Like Medium with dialyzed fetal bovine serum (HPLM+ds) (AID 1963882); also: nearly all actives have a fitted effect of over 35% in size; as to Viability: series mostly up to about 46 µM
Outline: as §1

[10] = Quantitative highthroughput screen to assess conditional lethalithy of SEM cells grown in RPMI1640 with unreated serum (RPMI+s) (AID 1963883); also: nearly all actives have a fitted effect of over 35% in size;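 as to Viability: 100% = DMSO wells and 0% = empty wells without cells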
Outline: as §1

[11] = Cellular viability qHTS for adrenocortical cancer (ACC) cell line SW-13 (AID 1963989); conditions: SW-13 ACC cells viability, CellTiter-Glo, 48 h; activity (max response): hits give low values; also: nearly all actives have a fitted effect of over 65% in size;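 as to activity (max response): cells grown in serum-free medium with ITS supplement; % is scaled to controls: 0 for no effect and ±100 for the full control effect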
Outline: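 Luminescent ATP read-out (CellTiter-Glo, 20 min at room temperature) measured metabolically competent SW-13 cells after 48 h compound treatment. Final concentrations spanned up to 46 uM; bortezomib served as positive control.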

[12] = Cellular viability qHTS for adrenocortical cancer (ACC) cell line NCI-H295R (AID 1963990); also: nearly all actives have a fitted effect of over 60% in size;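 as to activity change, negative = viability loss: 0% = DMSO only wells and -100% = full killing with cytotoxic reference compound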
Outline: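 IC50 and maximal efficacy derive from four-parameter logistic modelling of titration curves, with reads scaled between DMSO-only wells (0%) and doxorubicin hydrochloride (100% inhibition). Compounds spanned up to 46 uM over 48 h.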

[13] = Quantitative highthroughput screen to assess conditional lethalithy of SEM cells grown in RPMI1640 with dialyzed fetal bovine serum (RPMI+ds) (AID 1963884); also: nearly all actives have a fitted effect of over 35% in size;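 as to Viability: series mostly up to about 46 µM; 100% = DMSO control wells and 0% = empty wells without cells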
Outline: as §1
Potency is read from the fitted curve at half-maximal effect.

| Structure (SMILES) | Potency [1] | Potency [2] | Potency [3] | Potency [4] | Potency [5] | Potency [6] | Potency [7] | Potency [8] | Potency [9] | Potency [10] | Potency [11] | Potency [12] | Potency [13] | activity (max response) [11] | activity change, negative = viability loss [12] |
| --- | --- | --- | --- | --- | --- | --- | --- | --- | --- | --- | --- | --- | --- | --- | --- |
| C=C1C(=O)[C@@]23C(CC[C@@H]1[C@H]2O)[C@@]12CO[C@]3(O)[C@@H](O)[C@@H]1C(C)(C)CC[C@@H]2O (stereo partly specified) | 1.32 µM (active) | 1.3 µM (active) | 20.9 µM (active) | 23.5 µM (active) | 18.7 µM (active) | 13.2 µM (active) | 7.43 µM (active) | 7.43 µM (active) | 8.33 µM (active) | 3.72 µM (active) | 28.2 µM (active) | 10 µM (active) |  |  |  |
| Cc1nc(N)ncc1-c1nc(N2CCOCC2)c2sc(C(C)(C)O)cc2n1 | 2.59 µM (active) and 3.32 µM (active) | 3.66 µM (active) and 5.9 µM (active) | 0.209 µM (active) | 0.332 µM (active) | 0.0372 µM (active) | 0.0833 µM (active) | 0.372 µM (active) | 0.372 µM (active) | 0.148 µM (active) | 0.0332 µM (active) |  | 2.24 µM (active) | 0.0743 µM (active) |  |  |
| Oc1ccc(-c2nc(-c3ccc(F)cc3)c(-c3ccncc3)[nH]2)cc1 | 9.34 µM (active) | 8.33 µM (active) | 10.5 µM (active) | 13.2 µM (active) | 3.72 µM (active) | 5.26 µM (active) | 13.2 µM (active) | 16.6 µM (active) | 0.662 µM (active) | 0.469 µM (active) |  | inactive | 0.372 µM (active) |  |  |
| CC[C@H](C=C[C@@H](C)[C@H]1CC[C@H]2[C@@H]3CC=C4C[C@@H](O)CC[C@]4(C)[C@@H]3CC[C@]12C)C(C)C | inactive | inactive | inactive | inactive | 7.24 µM (active) | inactive | inactive | inactive | inactive | inactive |  | inactive | inactive | 10.2% |  |
| CNC1CCC(N(Cc2cccc(-c3ccncc3)c2)C(=O)c2sc3ccccc3c2Cl)CC1 (stereo unspecified) | 7.31 µM (active) and 5.25 µM (active) | 5.8 µM (active) and 5.25 µM (active) | 3.32 µM (active) | 16.6 µM (active) | 1.48 µM (active) | 1.18 µM (active) | 1.66 µM (active) | 2.09 µM (active) | 1.32 µM (active) | 0.372 µM (active) | 10 µM (active) | 6.31 µM (active) | 0.833 µM (active) |  |  |
| CN(CCOc1ccc(NS(C)(=O)=O)cc1)CCc1ccc(NS(C)(=O)=O)cc1 | inactive | inactive | inactive | inactive | inactive | inactive | inactive | inactive | inactive | inactive |  | inactive |  | 0.645% and 1.15% |  |
| O=C1c2c(O)cc(O)cc2OC(c2ccc(O)c(O)c2)C1O (stereo unspecified) | inactive | inactive | inactive | inactive | inactive | inactive | inactive | inactive | inactive | inactive |  | inactive | inactive | -4.92% |  |
| CN1CC(=O)NC1=NC(=O)Nc1cccc(Cl)c1 | inactive | inactive | inactive | inactive | inactive | inactive | inactive | inactive | inactive | inactive |  | inactive | inactive | -5.87% |  |
| O=C(CCCCCCC(=O)Nc1ccc([C@H]2O[C@@H](CSc3nc(-c4ccccc4)c(-c4ccccc4)o3)C[C@@H](c3ccc(CO)cc3)O2)cc1)NO | 16.4 µM (active) | 18.4 µM (active) | 9.35 µM (active) | 9.35 µM (active) | 8.33 µM (active) | 4.69 µM (active) | 3.32 µM (active) | 4.69 µM (active) | 7.43 µM (active) | 7.43 µM (active) |  |  |  | -9.54% | -23.6% [at 9.17 µM] |
| N=c1ccn2c(n1)O[C@H]1[C@@H](O)[C@@H](CO)O[C@H]12 | 2.95 µM (active) | 3.32 µM (active) | 2.96 µM (active) | 1.48 µM (active) | 1.48 µM (active) | 0.132 µM (active) | 0.132 µM (active) | 0.118 µM (active) | 0.132 µM (active) | 0.132 µM (active) |  | inactive | 0.0935 µM (active) |  |  |
| CN1CCC(COc2cnc(-c3cccc(Cn4nc(-c5cccc(C#N)c5)ccc4=O)c3)nc2)CC1 | 7.42 µM (active) and 8.2 µM (active) | 7.42 µM (active) and 13 µM (active) | inactive | inactive | inactive | inactive | inactive | inactive | inactive | inactive |  | 25.1 µM (active) | inactive |  |  |
